Records with an inconclusive call do not appear. The source made the active and inactive calls. Calls come from the whole dose curve; as a rule, active = well fitted curve in the direction sought with a large enough effect; inconclusive = small, poorly fitted or top-dose-only effect, or another doubt; inactive = no such curve, though single readings can be large; an effect the other way counts as inactive or inconclusive.
Experiments:
[1] = HEK293 18hr Apoptosis Induction qHTS against the NCATS CANVASS Library (AID 1347357)
Procedure, shortened: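 Luminescent caspase-3/7 signal is measured in HEK293 cells exposed for 18 hours to an 11-point concentration series; doxorubicin serves as the plate control.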

[2] = HPAF-II 12hr Apoptosis Induction qHTS against the NCATS CANVASS Library (AID 1347358)
Procedure, shortened: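 HPAF-II cells (500/well, DMEM + 10% FBS) were exposed to compounds for 12 hours at 37 degrees C. Caspase-3/7 activity was then read by Caspase-Glo 3/7 luminescence after 15 min at room temperature.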

[3] = HEK293 24hr Apoptosis Induction qHTS against the NCATS CANVASS Library (AID 1347359)
Procedure, shortened: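 HEK293 cells (500/well, DMEM + 10% FBS) were exposed to compounds in an 11-point series for 24 hours at 37 degrees C, then caspase-3/7 activity was read by Caspase-Glo DEVD luciferase luminescence after 15 min.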

[4] = HPAF-II 18hr Apoptosis Induction qHTS against the NCATS CANVASS Library (AID 1347360)
Procedure, shortened: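 Apoptosis was scored as caspase-3/7 activity in HPAF-II pancreatic cancer cells treated 18 hours with an 11-point concentration series.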

[5] = HEK293 12hr Apoptosis Induction qHTS against the NCATS CANVASS Library (AID 1347361)
Procedure, shortened: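 Apoptosis in HEK293 was scored as caspase-3/7 luminescence following 12 h treatment with a compound concentration series in qHTS format.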

[6] = tested on: NAD(P)H diaphorase (Clostridium kluyveri); assay: Diaphorse counterscreen qHTS: Assay Interference Panel against the NCATS CANVASS Library (AID 1347362)
Procedure, shortened: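 Clostridium kluyveri diaphorase in PBS with 0.01% Tween-20 was preincubated 15 min at room temperature in the dark with compounds (11-point series). Resorufin fluorescence (ex 525/20, em 598/25) was read 5 min after adding resazurin/NADH.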

[7] = target: Luciferin 4-monooxygenase (Photinus pyralis) (UniProt P08659); assay: Firefly luciferase counterscreen qHTS: Assay Interference Panel against the NCATS CANVASS Library (AID 1347363); note: series mostly up to about 57 µM
Luciferin 4-monooxygenase (Photinus pyralis), sequence (P08659 whole entry, looked up): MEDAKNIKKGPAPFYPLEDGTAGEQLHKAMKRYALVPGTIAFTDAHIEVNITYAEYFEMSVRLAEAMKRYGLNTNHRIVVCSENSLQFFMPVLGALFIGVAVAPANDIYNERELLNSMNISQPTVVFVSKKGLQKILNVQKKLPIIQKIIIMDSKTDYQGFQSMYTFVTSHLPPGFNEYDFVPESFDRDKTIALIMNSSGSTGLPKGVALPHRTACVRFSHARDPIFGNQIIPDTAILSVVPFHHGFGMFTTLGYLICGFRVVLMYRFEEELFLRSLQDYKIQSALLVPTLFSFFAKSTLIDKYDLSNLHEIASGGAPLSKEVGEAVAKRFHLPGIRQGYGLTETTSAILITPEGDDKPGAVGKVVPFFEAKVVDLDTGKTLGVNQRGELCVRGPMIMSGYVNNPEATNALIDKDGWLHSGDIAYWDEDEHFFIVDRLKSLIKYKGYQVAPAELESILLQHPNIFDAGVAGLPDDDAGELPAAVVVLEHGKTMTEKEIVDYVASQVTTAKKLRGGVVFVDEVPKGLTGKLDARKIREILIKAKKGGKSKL
Procedure, shortened: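 Purified P. pyralis luciferase was added to compounds (11-point series) preincubated 15 min at room temperature with substrate containing 0.013 mM D-luciferin and 0.013 mM ATP; luminescence was read after 5 min.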

[8] = KB-3-1 Cancer Cell Toxicity qHTS against the NCATS CANVASS Library (AID 1347366); note: nearly all actives have a fitted effect of over 75% in size
Procedure, shortened: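 Seed KB-3-1 cells at 500/well in DMEM with 10% FBS, add compounds, incubate 72 hr at 37C and 5% CO2, then add CellTiter-Glo and read luminescence after 10 minutes.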

[9] = qHTS for ATAD5 Agonist screened against the NCATS CANVASS Library (AID 1347367);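 note: luciferase reporter driven by ATAD5 which rises upon DNA damage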
Procedure, shortened: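 Step one plated reporter cells and let them acclimate 5hr. Step two pinned compounds with MMS as positive and 0.46% DMSO as negative control. After 16hr incubation, fluorescence viability then luminescence were read.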

[10] = qHTS for ATAD5 Antagonist screened against the NCATS CANVASS Library (AID 1347370);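 note: HEK293T cells carrying an ATAD5 luciferase reporter co-treated with 10 µM 5-fluorouridine; series mostly up to about 46 µM; nearly all actives have a fitted effect of over 65% in size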
Procedure, shortened: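 HEK293T cells with a stably integrated ATAD5-controlled luciferase reporter were exposed to compounds (11-pt) alongside 10 uM 5-fluorouridine as ATAD5 stabilizer for 16hr at 37C. Viability was read by CellTiter-Fluor fluorescence, then ATAD5 by luminescence.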

[11] = J3T Cancer Cell Toxicity qHTS against the NCATS CANVASS Library (AID 1347371)
Procedure, shortened: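 J3T dog glioma cells (500 cells/well) were exposed to compounds in an 11-point series for 72 hr at 37C, 5% CO2. Cytotoxicity was read as ATP content by CellTiterGlo luminescence.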

[12] = target: Nuclear receptor subfamily 1 group I member 3 (Homo sapiens) (UniProt Q14994); assay: qHTS for Constitutive Androstane Receptor (CAR) Agonist screened against the NCATS CANVASS Library (AID 1347373);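 note: every well also contained 1.5 µM PK11195 alongside the test compound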
Nuclear receptor subfamily 1 group I member 3 (Homo sapiens), sequence (Q14994 whole entry, looked up): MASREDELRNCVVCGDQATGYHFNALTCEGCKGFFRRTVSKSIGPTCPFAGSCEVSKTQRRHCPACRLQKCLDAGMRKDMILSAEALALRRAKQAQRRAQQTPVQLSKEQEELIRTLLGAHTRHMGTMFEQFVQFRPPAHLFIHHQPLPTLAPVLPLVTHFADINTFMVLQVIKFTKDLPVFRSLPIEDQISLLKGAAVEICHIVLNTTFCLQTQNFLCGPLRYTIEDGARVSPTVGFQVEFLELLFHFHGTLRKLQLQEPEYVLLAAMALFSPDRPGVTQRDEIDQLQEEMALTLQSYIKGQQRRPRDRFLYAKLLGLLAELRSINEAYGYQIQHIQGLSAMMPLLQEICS
Procedure, shortened: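 HepG2 cells stably expressing hCAR and a CYP2B6-2.2kb luciferase reporter were treated for 24hr at 37C with compounds (11-point qHTS) in the presence of 1.5uM PK11195. Reporter activation was read by ONE-Glo luminescence.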

[13] = qHTS for Hypoxia signaling pathway (HIF-1) agonists against the NCATS CANVASS Library (AID 1347375)
Procedure, shortened: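 HRE-bla ME-180 cells (beta-lactamase reporter under hypoxia responsive element) in 0.5% dialyzed FBS medium, 5 h at 37C, then compound 17 h, 11-point qHTS series. CCF4-AM FRET substrate 2 h RT; 460/530 nm emission read.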

[14] = 10-beta competent E. coli microbial cell viability qHTS against the NCATS CANVASS Library (AID 1347376); note: series mostly up to about 46 µM
Procedure, shortened: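 10-beta competent E. coli (0.9 OD culture diluted to 0.2 OD) exposed to compounds in an 11-point qHTS series, incubated overnight at 37C, 5% CO2. Viability read as ATP by BacTiter-Glo luminescence after 20 min at room temperature.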

[15] = qHTS for Inflammasome Signaling Inhibitors: IL-1-beta AlphaLISA screen against the NCATS CANVASS Library (AID 1347379);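 note: human THP-1 cells primed with LPS then triggered with ATP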
Procedure, shortened: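 Human THP-1 cells were pretreated 1 hr at 37 °C with compounds (up to 57.5 uM final), then stimulated with LPS (250 ng/mL final) and ATP (1.25 mM final). Secreted IL-1B was read by AlphaLISA after 16 hr.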

[16] = Inflammasome Signaling qHTS Counterscreen: IL-1-beta AlphaLISA counterscreen against the NCATS CANVASS Library (AID 1347381);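 note: cell-free check with purified IL-1β in medium and no THP-1 cells; series mostly up to about 57 µM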
Procedure, shortened: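 To flag interference with the AlphaLISA read-out, a known amount of purified IL-1-beta (4 pg) replaced cell supernatant. Detection used anti-IL-1-beta acceptor beads, biotinylated antibody and streptavidin donor beads at room temperature.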

[17] = Cytotoxicity qHTS for assessment of Hepg2 cells membrane integrity screened against the NCATS CANVASS Library (AID 1347387)
Procedure, shortened: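 HepG2 cells (2000/well) attached overnight at 37C, then received compounds in an 11-point series at 0.59 nM - 46 uM final for 5 hr. LDH release was detected fluorometrically (ex 560/em 590 nm) with CytoTox-ONE reagent after 10 min at room temperature.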

[18] = qHTS for activators of dead-cell proteases activity screened against the NCATS CANVASS Library (AID 1347392);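 note: luminescence from protease leaking out of membrane-damaged cells cleaving impermeant substrate; rising signal means more cytotoxicity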
Procedure, shortened: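 HepG2 cells (2000/well) attached 18 h at 37C, then exposed 5 h to compounds (11-point qHTS). Dead-cell protease activity read as luminescence from cell-impermeant AAF-aminoluciferin substrate after 15 min at room temperature.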

[19] = Viability qHTS for inhibitors of the SERCaMP assay screened against the NCATS CANVASS Library (AID 1347400); note: series mostly up to about 92 µM; nearly all actives have a fitted effect of over 70% in size
Procedure, shortened: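 SH-SY5Y-GLuc SERCaMP MJH297-derived cells (1000 cells/well) were pre-incubated 4 h at 37C, then exposed to compounds for 48 h. Viability was read as CellTiter-Glo luminescence; bortezomib served as positive control.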

[20] = target: Nuclear receptor subfamily 1 group I member 3 (Homo sapiens) (UniProt Q14994); assay: qHTS for Constitutive Androstane Receptor (CAR) Antagonist screened against the NCATS CANVASS Library (AID 1347372);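 note: cells stimulated with 50 nM CITCO agonist so inhibition reflects antagonism; series mostly up to about 46 µM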
Procedure, shortened: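 HepG2 cells stably carrying hCAR and a CYP2B6-2.2kb luciferase reporter were exposed to compounds plus 50 nM CITCO for 24hr at 37C. CAR activity was read by ONE-Glo luminescence, with viability measured first by CellTiter-Fluor.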

Measured: Potency

CCC(=O)N[C@@H](C[C@H](C)C(Cl)(Cl)Cl)C(=O)N1C(=O)C=C(OC)[C@@H]1CC(C)C
inactive: [1] | [2] | [3] | [4] | [5] | [6] | [7] | [8] | [9] | [10] | [11] | [12] | [13] | [14] | [15] | [16] | [17] | [18] | [19]

C[C@H]1C=C[C@H]2CCCC[C@@H]2[C@H]1C(=O)[C@H]1CC2=C(C(=O)O)CCN2C1=O
inactive: [1] | [2] | [3] | [4] | [5] | [6] | [7] | [8] | [9] | [10] | [11] | [20] | [12] | [13] | [14] | [15] | [16] | [17] | [18]

C=CC(CCCCC)C1C(=O)NC(=O)C1C(=O)C1C(/C=C/C)C=CC2CC(C(=O)O)CC(C)C21 (stereo not given)
inactive: [1] | [2] | [3] | [4] | [5] | [7] | [8] | [9] | [10] | [11] | [20] | [12] | [13] | [14] | [16] | [17] | [18] | [19]

CC(=O)O[C@H]1c2ccccc2-c2c3c(cc4c2[C@@H]1N(C(C)=O)CC4)OCO3
inactive: [1] | [2] | [3] | [4] | [5] | [6] | [7] | [8] | [9] | [10] | [11] | [20] | [12] | [13] | [14] | [15] | [16] | [17] | [18]

CO[C@H]1[C@@H](OC(=O)/C(C)=C\[C@@H]2O[C@@H]2[C@H]2O[C@H]2C)[C@H](O)[C@H](OCC23C[C@@H]4[C@H](C)CC[C@H]4C4(C=O)CC2C=C(C(C)C)C34C(=O)O)O[C@@H]1C (stereo not given in full)
inactive: [1] | [2] | [3] | [4] | [5] | [6] | [7] | [8] | [9] | [10] | [11] | [20] | [12] | [13] | [14] | [15] | [16] | [17] | [18] | [19]

— PubChem BioAssay (NCATS)
